Potency, activity change, negative = inhibition and max response data for 21 compounds are collected here from PubChem BioAssay (NCATS).

For assay [1], the target named is Cytochrome P450 3A4 (Homo sapiens) (UniProt P08684). As to the kind of experiment: qHTS Assay for Inhibitors and Substrates of Cytochrome P450 3A4 (AID 884). Also: nearly all actives have a fitted effect of over 50% in size. Also: potency is read from the fitted curve at half-maximal effect. As to activity change, negative = inhibition: % is scaled to controls: 0 for no effect and ±100 for the full control effect. The essentials:
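Luminescent readout of luciferin produced by CYP3A4 (20 nM) dealkylation of Luciferin-PPXE, 25 uM (its KM). NADPH-driven reaction ran 60 min at RT after 10 min compound preincubation; data scaled to 57 uM ketoconazole as 100% inhibition.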

The nature of assay [2]: Confirmation and Secondary Assay for Modulators of Hemoglobin Beta Chain Splicing at IVS2 654 locus (AID 910).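 Also: HeLa cells stably carrying EGFP split by mutant beta-globin IVS2-654 intron; % of control where 0% means no effect.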 The essentials: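 HeLa cells stably expressing EGFP interrupted by β-globin IVS2-654 intron, seeded overnight in Opti-MEM/2% FCS, then treated 2 days at 37 °C. Restored splicing read as total peak GFP intensity per well by laser scanning cytometry (488 nm excitation, 500–520 nm emission); 500 nM antisense PNA as control.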

A short description of assay [3]: Confirmation and Secondary Assay for Modulators of Hemoglobin Beta Chain Splicing at IVS2 705 locus (AID 930).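 Also: HeLa cells stably expressing the EGFP-705 splicing reporter; GFP fluorescence per well restored by corrected splicing of the IVS2-705 intron in EGFP; % of control where 0% means no effect.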 In outline: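 HeLa EGFP-705 reporter; 500 cells/well, o/n 37C 5% CO2; cpd 2 d; 488 ex/500-520 em laser scan; total peak GFP intensity/well. Ref: 500 nM […] antisense PNA.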
Assay [4] in a line: qHTS Assay for Lipid Storage Modulators (AID 1519; calls by dose curve; as to activity change, negative = inhibition: % is scaled to controls: 0 for no effect and ±100 for the full control effect). The following applies: Drosophila S3 cells, BODIPY lipid droplet/cell ratio, laser cytometry, cells loaded with oleic acid; for activity change, negative = inhibition: at 57.5 µM (top of the series). The essentials: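 Cells seeded at 5,000 per well were treated with compounds over a concentration series and loaded with oleic acid (400 uM, as added). Lipid droplet fluorescence (488 nm excitation, 500-530 nm channel) was read by laser-scanning cytometry and normalized to 20 uM Triacsin C.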

Assay [5] concerns the target Ubiquitin carboxyl-terminal hydrolase 1 (Homo sapiens) (UniProt O94782). As to the kind of experiment: Inhibitors of USP1/UAF1: Pilot qHTS (AID 504865).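 Also: rhodamine fluorescence freed from ubiquitin-rhodamine substrate followed over time; top concentration of the series differs between compounds; % is scaled to controls: 0 for no effect and ±100 for the full control effect; nearly all actives have a fitted effect of over 35% in size.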 The essentials: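 USP1/UAF1 complex (1nM) preincubated with compound 15 min at room temperature, then Ub-Rho substrate (150nM final) added. Fluorescence read kinetically at 480/540 nm, 6 reads every 60 seconds. Buffer: 50mM HEPES pH 7.8, 0.5mM EDTA, 0.1 mg/ml BSA, 1mM TCEP, 0.01% Tween-20.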
A general note: In qHTS, concentration-response curves come from the screen itself.

[6] abbreviates: measured here: cell count channel max response.
[7] abbreviates: measured here: lipid channel max response.

Each structure is given as a SMILES string. Records with an inconclusive call do not appear. Active and inactive are the calls of the source. Unless noted, calls follow the shape of the dose curve; as a rule, active = well fitted curve in the direction sought with a large enough effect; inconclusive = small, poorly fitted or top-dose-only effect, or another doubt; inactive = no such curve, though single readings can be large; an effect the other way counts as inactive or inconclusive.

Ubiquitin carboxyl-terminal hydrolase 1 (Homo sapiens), sequence (O94782 whole entry, looked up): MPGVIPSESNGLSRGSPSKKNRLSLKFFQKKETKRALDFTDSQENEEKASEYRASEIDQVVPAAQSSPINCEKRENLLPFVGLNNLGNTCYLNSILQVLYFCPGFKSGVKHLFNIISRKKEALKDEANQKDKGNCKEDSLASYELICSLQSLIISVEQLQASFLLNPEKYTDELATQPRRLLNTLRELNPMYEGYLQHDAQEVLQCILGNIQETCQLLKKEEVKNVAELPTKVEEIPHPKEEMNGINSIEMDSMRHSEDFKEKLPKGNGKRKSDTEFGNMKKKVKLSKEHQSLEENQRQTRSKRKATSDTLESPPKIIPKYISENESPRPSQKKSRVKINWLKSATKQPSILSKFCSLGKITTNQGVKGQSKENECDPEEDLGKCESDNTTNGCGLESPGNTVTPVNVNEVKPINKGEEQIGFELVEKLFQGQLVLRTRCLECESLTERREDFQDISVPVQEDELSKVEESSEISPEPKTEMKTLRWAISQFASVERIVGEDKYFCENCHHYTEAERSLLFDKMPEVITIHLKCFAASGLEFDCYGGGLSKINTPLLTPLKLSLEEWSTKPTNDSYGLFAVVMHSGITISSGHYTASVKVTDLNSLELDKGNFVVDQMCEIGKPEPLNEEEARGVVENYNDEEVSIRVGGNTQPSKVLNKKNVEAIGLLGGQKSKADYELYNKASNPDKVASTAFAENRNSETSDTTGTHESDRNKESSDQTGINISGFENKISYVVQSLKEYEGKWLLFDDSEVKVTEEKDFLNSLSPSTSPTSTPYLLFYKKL
Cytochrome P450 3A4 (Homo sapiens), sequence (P08684 whole entry, looked up): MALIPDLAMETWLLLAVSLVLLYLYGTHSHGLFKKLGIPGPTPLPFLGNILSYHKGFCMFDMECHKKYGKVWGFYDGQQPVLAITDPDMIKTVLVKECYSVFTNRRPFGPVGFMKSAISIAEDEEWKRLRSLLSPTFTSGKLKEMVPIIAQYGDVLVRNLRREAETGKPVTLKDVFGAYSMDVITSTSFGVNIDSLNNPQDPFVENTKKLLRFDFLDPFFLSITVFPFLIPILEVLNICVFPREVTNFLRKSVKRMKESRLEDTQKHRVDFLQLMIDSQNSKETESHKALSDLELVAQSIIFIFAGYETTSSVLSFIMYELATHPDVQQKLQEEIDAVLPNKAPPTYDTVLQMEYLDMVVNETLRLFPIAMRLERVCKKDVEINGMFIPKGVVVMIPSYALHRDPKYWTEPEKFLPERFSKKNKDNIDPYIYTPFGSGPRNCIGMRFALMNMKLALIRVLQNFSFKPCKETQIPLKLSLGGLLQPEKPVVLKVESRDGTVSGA

Regarding `CCCCCCCCCCCCCc1ccco1`, the Potency entry in assay [1], in assay [2], in assay [3] and in assay [5] was “inactive” in each case. For the same compound, the activity change, negative = inhibition in assay [4] is 1.58% (inactive). The max response in assay [4] (setting [6]) was -6.07%; in assay [4] (setting [7]), 3.51%.
In the case of `O=c1[nH]c(=O)c2nc(Br)n(C3OC(CO)C(O)C3O)c2[nH]1` (configuration not stated), the Potency entry in assay [1], in assay [2], in assay [3] and in assay [5] was “inactive” in each case. In addition, the activity change, negative = inhibition in assay [4] is 6.72% (inactive). For the same compound, the max response in assay [4] (setting [6]) was determined as 5.7%; in assay [4] (setting [7]), 13%.
As to `CC(C(=O)O)C1CCC2C3CC=C4CC(O)CC[C@@]4(C)C3CC[C@]12C` (some centres not stated), the Potency entry in assay [1], in assay [2], in assay [3] and in assay [5] was “inactive” throughout. In assay [4], the activity change, negative = inhibition was 4.4% (inactive). Besides, the max response in assay [4] (setting [6]) amounted to 6.91%; in assay [4] (setting [7]) it was 12.2%.
For `COC(=O)C1=CO[C@@H](O[C@H]2OC(CO)C(O)C(O)C2O)C2C1CC(O)C2C` (some centres not stated), the Potency entry in assay [1], in assay [2], in assay [3] and in assay [5] was “inactive” each time. Moreover, the activity change, negative = inhibition in assay [4] is 6.73% (inactive). For the same compound, the max response in assay [4] (setting [6]) was found to be 11.3%; in assay [4] (setting [7]), 19.4%.
As for `O=c1cc(-c2cccc(O)c2)oc2ccc(O)cc12`, the Potency in assay [1] is 3.98 µM (active). For the same compound, the Potency result in assay [2], in assay [3] and in assay [5] was “inactive” throughout. Moreover, in assay [4], the activity change, negative = inhibition is 13.1% (inactive). Moreover, the max response in assay [4] (setting [6]) came out at 3.49%; in assay [4] (setting [7]) it was 17.7%.
For the compound `COc1ccc2c(c1)O[C@@H]1c3ccc(OC)cc3OCC21` (some centres not stated), the Potency entry in assay [1], in assay [2], in assay [3] and in assay [5] was “inactive” in each case. In assay [4], the activity change, negative = inhibition was 3.42% (inactive). The results for the max response in assay [4] (setting [6]) and in assay [4] (setting [7]) were 4.03% and 9.6%, respectively.
On to `Nc1nc2c([nH]c(=S)n2C2OC(CO)C(O)C2O)c(=O)[nH]1` (configuration not stated), for which the Potency result in assay [1], in assay [2], in assay [3] and in assay [5] was “inactive” throughout. For the same compound, the activity change, negative = inhibition in assay [4] is 2.15% (inactive). For the same compound, the values for the max response in assay [4] (setting [6]) and in assay [4] (setting [7]) were 0.955% and 15.7%, respectively.
Turning to `COc1cc(OC)c2c(c1Cl)OC1(C2=O)C(O)=CC(=O)CC1C` (configuration not stated), the Potency result in assay [1], in assay [2], in assay [3] and in assay [5] was “inactive” throughout. The activity change, negative = inhibition in assay [4] was 0.55% (inactive). Besides, the max response in assay [4] (setting [6]) is -1.12%; in assay [4] (setting [7]), 2.38%.
With `NC(CSCSCC(N)C(=O)O)C(=O)O` (configuration not stated), the Potency entry in assay [1], in assay [2], in assay [3] and in assay [5] was “inactive” each time. For the same compound, the activity change, negative = inhibition in assay [4] is 1.54% (inactive). For the same compound, the max response in assay [4] (setting [6]) is 7.28%; in assay [4] (setting [7]), 12.4%.
`C=C1CCC(C2CC(=O)OC2=O)C(=O)CCC2C1CC2(C)C` (configuration not stated): the Potency entry in assay [1], in assay [2], in assay [3] and in assay [5] was “inactive” in each case. Besides, in assay [4], the activity change, negative = inhibition is 4.44% (inactive). In addition, the values for the max response in assay [4] (setting [6]) and in assay [4] (setting [7]) were 19.1% and 26.1%, respectively.
`C[C@]12CCC3c4ccc(O)cc4CCC3C1CC(O)C2O` (some centres not stated): the Potency result in assay [1], in assay [2], in assay [3] and in assay [5] was “inactive” throughout. Further, the activity change, negative = inhibition in assay [4] was -4.9% (inactive). Further, the max response came to 6.91% in assay [4] (setting [6]) and 3.96% in assay [4] (setting [7]).
As for `Nc1nc2ncc(=O)[nH]c2c(=O)[nH]1`, the Potency result in assay [1], in assay [2], in assay [3] and in assay [5] was “inactive” each time. In addition, the activity change, negative = inhibition in assay [4] was 4.1% (inactive). Moreover, the max response was 2.7% in assay [4] (setting [6]) and 6.73% in assay [4] (setting [7]).
Consider `CC(=O)OC1C=C[C@]2(C)C(CC(OC(C)=O)[C@@]3(C)C4=CC(=O)OC(c5ccoc5)[C@]4(C)CCC23)C1(C)C` (some centres not stated), for which the Potency result in assay [1], in assay [2], in assay [3] and in assay [5] was “inactive” throughout. For the same compound, the activity change, negative = inhibition in assay [4] is -0.882% (inactive). Further, the max response in assay [4] (setting [6]) is -3.66%; in assay [4] (setting [7]), 1.1%.
For the compound `NC(CCC(=O)NC(CCSC(CC(=O)O)C(=O)O)C(=O)NCC(=O)O)C(=O)O` (configuration not stated), the Potency entry in assay [1], in assay [2], in assay [3] and in assay [5] was “inactive” in each case. The activity change, negative = inhibition in assay [4] is 6.92% (inactive). For the same compound, the max response in assay [4] (setting [6]) amounted to 13.3%; in assay [4] (setting [7]), 21.2%.
As for `C[N+]1(C)CC(O)[C@H](C(=O)[O-])C1` (some centres not stated), the Potency result in assay [1], in assay [2], in assay [3] and in assay [5] was “inactive” throughout. The activity change, negative = inhibition in assay [4] is 1.35% (inactive). Besides, the max response in assay [4] (setting [6]) is 0.129%; in assay [4] (setting [7]), 0.467%.
With `COc1ccc(C2CC(=O)c3c(O)cc(O)cc3O2)cc1O` (configuration not stated), the Potency in assay [1] was 15.8 µM (active). Also, the Potency entry in assay [2], in assay [3] and in assay [5] was “inactive” throughout. In addition, the activity change, negative = inhibition in assay [4] was 3.83% (inactive). Moreover, the figures for the max response in assay [4] (setting [6]) and in assay [4] (setting [7]) were 3.05% and 6.13%, respectively.
For `CC1O[C@@H](O[C@H]2C(Oc3cc(O)c4c(c3)OC(c3ccc(O)cc3)CC4=O)OC(CO)C(O)C2O)C(O)C(O)C1O` (some centres not stated), the Potency result in assay [1], in assay [2], in assay [3] and in assay [5] was “inactive” each time. For the same compound, in assay [4], the activity change, negative = inhibition is 6.1% (inactive). For the same compound, the max response turned out to be 13% in assay [4] (setting [6]) and 21.6% in assay [4] (setting [7]).
For `CC1CCC(C(C)(C)O)CC2=C1CCC2C` (configuration not stated), the Potency result in assay [1], in assay [2], in assay [3] and in assay [5] was “inactive” in each case. The activity change, negative = inhibition in assay [4] was 7.53% (inactive). The max response in assay [4] (setting [6]) came out at 9.89%; in assay [4] (setting [7]), 15.9%.
With `COc1cc(O)c(C(=O)O)c(O)c1`, the Potency entry in assay [1], in assay [2], in assay [3] and in assay [5] was “inactive” in each case. Moreover, in assay [4], the activity change, negative = inhibition was 4.12% (inactive). Moreover, the values for the max response in assay [4] (setting [6]) and in assay [4] (setting [7]) were 1.93% and 6.74%, respectively.
As to `COc1ccc(-c2cc(=O)c3c(O)c(OC)c(OC)c(OC)c3o2)cc1`, the Potency entry in assay [1], in assay [2], in assay [3] and in assay [5] was “inactive” in each case. Besides, the activity change, negative = inhibition in assay [4] is 5.49% (inactive). In addition, the max response in assay [4] (setting [6]) came out at 14.3%; in assay [4] (setting [7]), 20.3%.
On to `NC1=NCCN1CC(=O)O`, for which the Potency entry in assay [1], in assay [2], in assay [3] and in assay [5] was “inactive” throughout. The activity change, negative = inhibition in assay [4] is 4.53% (inactive). Also, the max response was 1.34% in assay [4] (setting [6]) and 10.9% in assay [4] (setting [7]).
